As usually defined, the AC50 is the concentration at which the activity in the assay is half-maximal.

The structures appear in SMILES notation. Results filed as inconclusive are left out. The source made the active and inactive calls. How the source made its calls: active means hit-call score of the fitted dose curve at least 0.9, where 1 is the maximum; inconclusive means response in the unintended direction; inactive means score below 0.9.

Sequence of human Thyroid Receptor Alpha (TRa), THRA (gene 7067) (P10827 whole entry, looked up): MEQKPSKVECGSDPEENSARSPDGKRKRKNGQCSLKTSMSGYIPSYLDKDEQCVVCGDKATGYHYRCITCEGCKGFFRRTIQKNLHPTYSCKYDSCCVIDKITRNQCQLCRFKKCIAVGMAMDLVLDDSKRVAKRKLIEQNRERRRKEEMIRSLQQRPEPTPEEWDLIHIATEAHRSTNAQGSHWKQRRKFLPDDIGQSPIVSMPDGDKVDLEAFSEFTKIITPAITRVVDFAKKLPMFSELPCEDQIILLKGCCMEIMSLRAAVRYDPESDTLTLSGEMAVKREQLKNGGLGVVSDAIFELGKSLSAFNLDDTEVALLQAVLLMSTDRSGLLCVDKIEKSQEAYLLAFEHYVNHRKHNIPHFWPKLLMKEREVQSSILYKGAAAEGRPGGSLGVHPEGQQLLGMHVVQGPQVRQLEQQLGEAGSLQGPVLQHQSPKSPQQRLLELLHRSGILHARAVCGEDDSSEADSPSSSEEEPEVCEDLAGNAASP
Sequence of Glucocorticoid receptor (Homo sapiens) (P04150 whole entry, looked up): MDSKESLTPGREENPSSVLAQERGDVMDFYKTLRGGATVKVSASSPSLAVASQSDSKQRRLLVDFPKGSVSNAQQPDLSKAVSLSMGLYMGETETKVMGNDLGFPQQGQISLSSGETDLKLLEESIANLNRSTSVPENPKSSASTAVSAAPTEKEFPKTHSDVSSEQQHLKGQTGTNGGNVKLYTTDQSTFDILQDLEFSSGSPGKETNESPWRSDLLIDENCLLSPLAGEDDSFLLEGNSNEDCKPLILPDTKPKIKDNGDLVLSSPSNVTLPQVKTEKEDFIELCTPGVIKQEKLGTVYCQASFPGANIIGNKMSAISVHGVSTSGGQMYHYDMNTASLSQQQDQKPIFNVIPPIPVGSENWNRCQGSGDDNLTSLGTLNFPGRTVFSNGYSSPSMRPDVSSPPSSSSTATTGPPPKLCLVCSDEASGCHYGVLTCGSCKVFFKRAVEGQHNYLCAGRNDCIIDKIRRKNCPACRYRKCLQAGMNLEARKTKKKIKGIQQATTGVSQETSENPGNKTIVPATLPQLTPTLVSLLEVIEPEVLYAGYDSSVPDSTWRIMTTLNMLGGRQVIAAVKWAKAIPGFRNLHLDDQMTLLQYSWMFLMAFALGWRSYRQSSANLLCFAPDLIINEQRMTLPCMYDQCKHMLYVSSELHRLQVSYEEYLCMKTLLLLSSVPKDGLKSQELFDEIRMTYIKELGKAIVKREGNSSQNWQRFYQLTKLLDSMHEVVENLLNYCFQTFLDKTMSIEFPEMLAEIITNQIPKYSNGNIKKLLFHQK
Sequence of Estrogen receptor beta (Homo sapiens) (Q92731 whole entry, looked up, the tested form may be a part): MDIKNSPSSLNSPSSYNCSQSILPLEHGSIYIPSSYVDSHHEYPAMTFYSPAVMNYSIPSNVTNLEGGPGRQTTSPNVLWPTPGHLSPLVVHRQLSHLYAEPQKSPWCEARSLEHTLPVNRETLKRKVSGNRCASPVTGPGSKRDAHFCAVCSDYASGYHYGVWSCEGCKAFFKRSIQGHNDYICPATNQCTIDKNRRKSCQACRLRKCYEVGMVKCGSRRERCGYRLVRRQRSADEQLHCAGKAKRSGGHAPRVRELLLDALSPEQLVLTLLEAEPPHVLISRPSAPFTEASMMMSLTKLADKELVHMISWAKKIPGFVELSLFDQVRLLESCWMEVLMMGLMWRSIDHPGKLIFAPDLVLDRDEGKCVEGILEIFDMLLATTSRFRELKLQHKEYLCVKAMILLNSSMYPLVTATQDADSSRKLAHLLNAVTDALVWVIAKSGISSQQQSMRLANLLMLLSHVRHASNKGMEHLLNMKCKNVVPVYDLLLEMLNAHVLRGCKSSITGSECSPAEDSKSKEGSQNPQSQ
Sequence of rat Androgen Receptor (AR), Ar (gene 24208) (P15207 whole entry, looked up): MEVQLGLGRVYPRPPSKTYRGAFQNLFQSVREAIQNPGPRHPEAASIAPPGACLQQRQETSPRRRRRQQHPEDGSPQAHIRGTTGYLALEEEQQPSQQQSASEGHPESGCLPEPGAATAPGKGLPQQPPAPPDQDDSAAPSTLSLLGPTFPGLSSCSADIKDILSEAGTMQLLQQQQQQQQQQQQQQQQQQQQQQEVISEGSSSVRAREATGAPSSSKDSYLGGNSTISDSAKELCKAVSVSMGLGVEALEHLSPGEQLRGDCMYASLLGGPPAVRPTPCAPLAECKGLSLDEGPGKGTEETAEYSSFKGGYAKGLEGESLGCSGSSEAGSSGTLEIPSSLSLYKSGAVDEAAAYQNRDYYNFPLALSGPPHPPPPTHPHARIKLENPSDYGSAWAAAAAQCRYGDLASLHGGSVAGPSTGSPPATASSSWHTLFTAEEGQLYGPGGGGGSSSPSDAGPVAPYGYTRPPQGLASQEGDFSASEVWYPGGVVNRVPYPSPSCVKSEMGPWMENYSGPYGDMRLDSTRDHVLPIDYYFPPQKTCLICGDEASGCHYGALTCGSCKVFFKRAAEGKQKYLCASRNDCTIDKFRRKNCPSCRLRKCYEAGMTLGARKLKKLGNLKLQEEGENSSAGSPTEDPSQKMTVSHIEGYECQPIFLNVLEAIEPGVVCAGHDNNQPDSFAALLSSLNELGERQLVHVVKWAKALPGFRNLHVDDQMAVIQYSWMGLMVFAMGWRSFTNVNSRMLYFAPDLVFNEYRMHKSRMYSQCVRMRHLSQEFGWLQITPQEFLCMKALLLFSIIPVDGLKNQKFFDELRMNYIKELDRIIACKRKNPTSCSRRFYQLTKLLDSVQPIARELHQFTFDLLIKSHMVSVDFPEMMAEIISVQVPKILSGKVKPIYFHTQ

One experiment addresses Estrogen receptor beta (Homo sapiens) (UniProt Q92731). The experiment can be described thus: OT_ER_ERbERb_0480: Odyssey Thera (OT) 8-hour HEK293T Protein-Complementation Assay for Estrogen Receptor-beta/-beta Homodimer (AID 2283357).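 Further: active means signal gain over DMSO baseline.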 In short, it runs like this:
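ER-beta LBD homodimer PCA stably expressed in HEK293T; 8 h compound exposure, then formaldehyde fixation and Draq5 staining. Gain in nuclear/cytoplasmic fluorescence intensity versus DMSO vehicle, read on laser scanning cytometer.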
For `COP(=O)(NC(C)=O)SC` (stereo unspecified), the outcome was inactive.
Consider `CCCSP(=O)(OCC)Oc1ccc(Br)cc1Cl` (stereo unspecified), for which the AC50 was 29.8 µM (active).
On to `CC(=NC#N)N(C)Cc1ccc(Cl)nc1`, for which the molecule was called inactive.
Turning to `CCOP(=O)(OCC)Oc1cc(C)nc(C(C)C)n1`, the outcome was inactive.
For the molecule `C[N+]1(C)CCCCC1`, the molecule was classed as inactive.
On the same count and under the same terms, the result for `CCC(=NOC/C=C/Cl)C1=C(O)CC(C2CCOCC2)CC1=O` (stereo unspecified) reads “inactive”; that for `C#CCC1=C(C)C(OC(=O)C2C(C=C(C)C)C2(C)C)CC1=O` (stereo unspecified), “inactive”.
For the molecule `CC1(C(=O)Nc2ccc(O)c(Cl)c2Cl)CCCCC1`, the AC50 is 22.2 µM (active).
`CC(C)[C@H](C(=O)O[C@H](C#N)c1cccc(Oc2ccccc2)c1)c1ccc(Cl)cc1`: the outcome was inactive.
For `CCOP(=S)(OCC)OC(Cl)C(Cl)(Cl)Cl` (stereo unspecified), the AC50 was 38.6 µM (active).
Consider `FC(F)C(F)(F)OCC(Cn1cncn1)c1ccc(Cl)cc1Cl` (stereo unspecified), for which the result was inactive.
With `C[Si](Cn1cncn1)(c1ccc(F)cc1)c1ccc(F)cc1`, the result was inactive.
Still for that read-out and setting: in the case of `CCCOCC(=Nc1ccc(Cl)cc1C(F)(F)F)n1ccnc1` it was “inactive”; in that of `O=C(O)c1cc(Oc2ccc(C(F)(F)F)cc2Cl)ccc1[N+](=O)[O-]`, “inactive”; in that of `CNC(=O)ON=C(C)SC`, “inactive”.
On the same count and under the same terms, the result for `CC(COc1ccc(Oc2ccccc2)cc1)Oc1ccccn1` (stereo unspecified) reads “inactive”.
With `CCC(CC)Nc1c([N+](=O)[O-])cc(C)c(C)c1[N+](=O)[O-]`, the AC50 is 12.6 µM (active).

The target in the next experiment is Retinoic acid receptor alpha (Homo sapiens) (UniProt P10276). The experiment can be described thus: NVS_NR_hRAR_Antagonist: NovaScreen (NVS) Nuclear Receptor Binding Assay for human Retinoic Acid Alpha Receptor Antagonism (RAR) (AID 2283358). In short, it runs like this: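 RARalpha antagonism was read by TR-FRET as loss of binding signal versus DMSO, 2 h after chemical addition, in a biochemical format. Single-concentration duplicates (25 uM) were run first, and actives were retested in concentration series.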
Sequence of Retinoic acid receptor alpha (Homo sapiens) (P10276 whole entry, looked up): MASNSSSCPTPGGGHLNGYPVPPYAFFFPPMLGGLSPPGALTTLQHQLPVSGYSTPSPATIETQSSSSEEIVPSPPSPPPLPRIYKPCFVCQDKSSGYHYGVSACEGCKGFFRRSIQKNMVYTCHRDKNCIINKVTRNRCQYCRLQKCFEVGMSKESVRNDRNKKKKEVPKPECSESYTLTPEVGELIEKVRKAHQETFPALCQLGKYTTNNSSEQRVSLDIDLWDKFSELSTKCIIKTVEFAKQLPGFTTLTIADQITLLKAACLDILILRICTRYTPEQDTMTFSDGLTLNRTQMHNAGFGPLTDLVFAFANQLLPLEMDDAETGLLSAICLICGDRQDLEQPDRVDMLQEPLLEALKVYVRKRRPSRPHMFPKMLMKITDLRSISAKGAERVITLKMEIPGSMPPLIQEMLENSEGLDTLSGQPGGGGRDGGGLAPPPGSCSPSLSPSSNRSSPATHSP
For `S=C1NCCN1`, the molecule was classed as inactive.
As for `C#CC(C)(C)NC(=O)c1cc(Cl)cc(Cl)c1`, the result was inactive.
Regarding `COP(=O)(OC)C(O)C(Cl)(Cl)Cl` (stereo unspecified), the molecule was classed as inactive.

The target of the next experiment is PGR (gene 5241) (UniProt P06401). The experiment can be described thus: NVS_NR_hPR: NovaScreen (NVS) Nuclear Receptor Binding Assay for human Progestron Receptor (PR) (AID 2283360).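 Further: active means loss of bound radioligand signal versus DMSO baseline.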 In short, it runs like this: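 T47D lysate; tritiated or iodinated radioligand; scintillation count at 18 h. DMSO = negative control/baseline. Primary: 25 uM, duplicate. Secondary: concentration series for actives.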
Sequence of PGR (gene 5241) (P06401 whole entry, looked up): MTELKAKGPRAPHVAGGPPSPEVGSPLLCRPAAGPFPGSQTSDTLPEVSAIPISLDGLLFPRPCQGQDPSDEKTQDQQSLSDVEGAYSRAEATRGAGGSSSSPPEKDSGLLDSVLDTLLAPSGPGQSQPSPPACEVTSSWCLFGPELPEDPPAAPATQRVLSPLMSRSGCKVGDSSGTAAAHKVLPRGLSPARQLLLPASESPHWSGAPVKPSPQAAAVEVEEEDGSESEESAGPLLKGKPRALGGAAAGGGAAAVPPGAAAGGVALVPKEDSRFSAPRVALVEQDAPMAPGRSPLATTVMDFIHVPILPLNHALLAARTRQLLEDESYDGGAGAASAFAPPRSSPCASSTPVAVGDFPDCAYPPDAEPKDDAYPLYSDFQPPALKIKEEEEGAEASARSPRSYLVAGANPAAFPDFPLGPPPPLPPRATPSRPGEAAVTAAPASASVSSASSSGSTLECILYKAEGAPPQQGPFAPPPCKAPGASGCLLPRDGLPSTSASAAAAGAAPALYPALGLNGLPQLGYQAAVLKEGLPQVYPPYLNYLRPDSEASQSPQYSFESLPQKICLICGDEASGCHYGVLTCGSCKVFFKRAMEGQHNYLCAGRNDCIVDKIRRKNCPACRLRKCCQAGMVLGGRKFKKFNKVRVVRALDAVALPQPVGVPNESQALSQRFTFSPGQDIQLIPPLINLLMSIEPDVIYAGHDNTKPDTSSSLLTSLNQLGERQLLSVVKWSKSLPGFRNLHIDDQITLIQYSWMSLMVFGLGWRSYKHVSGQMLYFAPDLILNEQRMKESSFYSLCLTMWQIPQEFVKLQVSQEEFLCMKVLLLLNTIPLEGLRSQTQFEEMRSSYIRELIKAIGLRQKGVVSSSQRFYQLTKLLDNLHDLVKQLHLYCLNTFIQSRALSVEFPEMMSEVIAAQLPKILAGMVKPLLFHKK
Turning to `CCOP(=S)(OCC)Oc1ccc2c(C)c(Cl)c(=O)oc2c1`, the half-maximal activity concentration (AC50) is 1.13 µM (active).
`CC[C@H](C)[C@H]1O[C@]2(C=C[C@@H]1C)C[C@@H]1C[C@@H](C/C=C(\C)[C@@H](O[C@H]3C[C@H](OC)[C@@H](O[C@H]4C[C@H](OC)[C@@H](NC)[C@H](C)O4)[C@H](C)O3)[C@@H](C)/C=C/C=C3\CO[C@@H]4[C@H](O)C(C)=C[C@@H](C(=O)O1)[C@]34O)O2`: the call was inactive.
Regarding `CCOP(=S)(OCC)Oc1cc(C)nc(C(C)C)n1`, the molecule was called inactive.
Take `CCCSP(=O)(OCC)Oc1ccc(Br)cc1Cl` (stereo unspecified): the AC50 was 25 µM (active).
`CCOP(=O)(OCC)Oc1cc(C)nc(C(C)C)n1`: the molecule was called inactive.
On to `CC1(C(=O)Nc2ccc(O)c(Cl)c2Cl)CCCCC1`, for which the molecule was called inactive.
On the same count and under the same terms, the result for `C[Si](Cn1cncn1)(c1ccc(F)cc1)c1ccc(F)cc1` reads “inactive”.
With `CCCOCC(=Nc1ccc(Cl)cc1C(F)(F)F)n1ccnc1`, the result was inactive.
Still for that read-out and setting: in the case of `CCCSP(=O)(OCC)SCCC` it was “inactive”; in that of `C=C(C)[C@H]1Cc2c(ccc3c2O[C@@H]2COc4cc(OC)c(OC)cc4[C@@H]2C3=O)O1`, “inactive”.
`CNC(=O)ON=C(C)SC`: the result was inactive.
Turning to `CC(COc1ccc(Oc2ccccc2)cc1)Oc1ccccn1` (stereo unspecified), the call was inactive.
`CCC(CC)Nc1c([N+](=O)[O-])cc(C)c(C)c1[N+](=O)[O-]`: the result was inactive.

A further experiment has as its target human Thyroid Receptor Alpha (TRa), THRA (gene 7067) (UniProt P10827). Put plainly: NVS_NR_hTRa_Antagonist: NovaScreen (NVS) Nuclear Receptor Binding Assay for human Thyroid Receptor Alpha Antagonism (TRa) (AID 2283362).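 Further: activity is loss of signal relative to DMSO baseline.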 In short, it runs like this: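 Chemicals were first screened in duplicate at 25 uM, then actives were retested in concentration series. Binding to the extracted receptor was measured 1 h after dosing by AlphaLISA chemiluminescence, with decreased signal versus DMSO scored as activity.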
For `S=C1NCCN1`, the molecule was classed as inactive.
As to `CN(C)[C@@H]1C(=O)C(C(N)=O)=C(O)[C@@]2(O)C(=O)C3=C(O)c4c(O)cccc4[C@@](C)(O)[C@H]3[C@H](O)[C@@H]12`, the call was inactive.
Still for that read-out and setting: the result for `CCOP(=O)(OCC)Oc1cc(C)nc(C(C)C)n1` reads “inactive”.
Regarding `CCc1cnc(C2=NC(C)(C(C)C)C(=O)N2)c(C(=O)O)c1` (stereo unspecified), the AC50 was 17.7 µM (active).
Take `C=C(C)[C@H]1Cc2c(ccc3c2O[C@@H]2COc4cc(OC)c(OC)cc4[C@@H]2C3=O)O1`: the molecule was called inactive.
Regarding `CCC(CC)Nc1c([N+](=O)[O-])cc(C)c(C)c1[N+](=O)[O-]`, the call was inactive.

Another experiment concerns the target Glucocorticoid receptor (Homo sapiens) (UniProt P04150). Put plainly: NVS_NR_hGR: NovaScreen (NVS) Nuclear Receptor Binding Assay for human Glucocorticoid Receptor (GR) (AID 2283363).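 On AC50: activity is loss of specific radioligand binding signal relative to DMSO.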 In short, it runs like this: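 Compounds first tested in duplicate at 25 uM, actives followed up in concentration series. Binding to extracted GR protein measured as competitive radioligand displacement, filter scintillation read 16 h post-dosing, normalised to DMSO.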
Consider `COP(=O)(NC(C)=O)SC` (stereo unspecified), for which the AC50 was 1.66 µM (active).
Consider `CCOP(=S)(OCC)Oc1cc(C)nc(C(C)C)n1`, for which the molecule was called inactive.
`FC(F)C(F)(F)OCC(Cn1cncn1)c1ccc(Cl)cc1Cl` (stereo unspecified): the AC50 is 8.87 µM (active).
For the molecule `C#CC(C)(C)NC(=O)c1cc(Cl)cc(Cl)c1`, the call was inactive.
Take `CCCOCC(=Nc1ccc(Cl)cc1C(F)(F)F)n1ccnc1`: the AC50 is 7.9 µM (active).
For the molecule `CCCSP(=O)(OCC)SCCC`, the outcome was inactive.
In the case of `C=C(C)[C@H]1Cc2c(ccc3c2O[C@@H]2COc4cc(OC)c(OC)cc4[C@@H]2C3=O)O1`, the AC50 is 0.425 µM (active).
Take `CNC(=O)ON=C(C)SC`: the result was inactive.
On to `CCC(CC)Nc1c([N+](=O)[O-])cc(C)c(C)c1[N+](=O)[O-]`, for which the call was inactive.

The next experiment addresses rat Androgen Receptor (AR), Ar (gene 24208) (UniProt P15207). Put plainly: NVS_NR_rAR: NovaScreen (NVS) Nuclear Receptor Binding Assay for rat Androgen Receptor (AR) (AID 2283366). In short, it runs like this: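 Actives from a duplicate single-concentration (25 uM) primary run went on to concentration series. Displacement of radioligand was counted by filtration and scintillation, 18 h post-dose, using prostate extracts from testosterone-pretreated rats, with DMSO as baseline.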
`CCCSP(=O)(OCC)SCCC`: the molecule was classed as inactive.
On to `C=C(C)[C@H]1Cc2c(ccc3c2O[C@@H]2COc4cc(OC)c(OC)cc4[C@@H]2C3=O)O1`, for which the molecule was called inactive.
Still for that read-out and setting: the result for `CC(COc1ccc(Oc2ccccc2)cc1)Oc1ccccn1` (stereo unspecified) reads “inactive”.

For another experiment, the target named is guinea pig Sigma Receptor, Non-selective Binding, SIGMAR1 (gene 100135589) (UniProt Q60492). Put plainly: NVS_OR_gSIGMA_NonSelective: NovaScreen (NVS) Nuclear Receptor Binding Assay for guinea pig Sigma Receptor, Non-selective Binding (AID 2283367). In short, it runs like this: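 Guinea pig brain membrane sigma sites were labelled with a radioligand, and bound radioactivity was counted after filtration 1 h post-dose. Compounds were screened at 25 uM in duplicate, then retested as concentration series when active.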
Sequence of guinea pig Sigma Receptor, Non-selective Binding, SIGMAR1 (gene 100135589) (Q60492 whole entry, looked up): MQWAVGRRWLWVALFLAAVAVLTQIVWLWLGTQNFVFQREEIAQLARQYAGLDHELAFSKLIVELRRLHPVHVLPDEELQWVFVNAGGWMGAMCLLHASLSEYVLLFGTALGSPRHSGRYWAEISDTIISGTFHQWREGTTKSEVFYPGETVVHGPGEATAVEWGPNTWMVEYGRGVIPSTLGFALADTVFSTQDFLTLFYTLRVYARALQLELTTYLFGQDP
As for `S=C1NCCN1`, the outcome was inactive.
For `CCC(=O)Nc1ccc(Cl)c(Cl)c1`, the concentration at half-maximal activity (AC50) is 9.51 µM (active).
Same read-out and setting: the result for `FC(F)C(F)(F)OCC(Cn1cncn1)c1ccc(Cl)cc1Cl` (stereo unspecified) reads 16.5 µM (active); that for `C#CC(C)(C)NC(=O)c1cc(Cl)cc(Cl)c1`, 1.94 µM (active); that for `CCCOCC(=Nc1ccc(Cl)cc1C(F)(F)F)n1ccnc1`, 7.82 µM (active).

A further experiment relates to guinea pig Dopamine Transporter (DAT), gene 100714898. Put plainly: NVS_TR_gDAT: NovaScreen (NVS) Transporter Assay for guinea pig Dopamine Transporter (DAT) (AID 2283369).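 Further: active compounds lower bound radioligand signal relative to DMSO.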 In short, it runs like this:
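Test chemicals were incubated 2 h with guinea pig striatal membranes and a radioligand; bound label was separated by filtration and counted. Screening ran at 25 uM, followed by concentration-response testing to a 50 uM maximum.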
For `C#CCC1=C(C)C(OC(=O)C2C(C=C(C)C)C2(C)C)CC1=O` (stereo unspecified), the AC50 was 9.21 µM (active).
The same measure, in the same setting: in the case of `CC1(C(=O)Nc2ccc(O)c(Cl)c2Cl)CCCCC1` it was 3.33 µM (active).
As to `CC(C)=CC1C(C(=O)OCN2C(=O)C3=C(CCCC3)C2=O)C1(C)C` (stereo unspecified), the molecule was called inactive.
As for `CCCOCC(=Nc1ccc(Cl)cc1C(F)(F)F)n1ccnc1`, the outcome was inactive.
On the same count and under the same terms, the result for `C=C(C)[C@H]1Cc2c(ccc3c2O[C@@H]2COc4cc(OC)c(OC)cc4[C@@H]2C3=O)O1` reads “inactive”.

Source of the values: PubChem BioAssay (EPA / NIEHS).
